# Measurements published in publication PMC11062922 (Nature Chemical Biology, 2023).
# Like-named read-outs stand apart in the source and are kept apart here.
# What was measured:
# SIK2 = conditions: read-out: apparent Kd, n = 1
# STK3 = conditions: read-out: apparent Kd, n = 1
substance,measurement,setting,value
Lestaurtinib,potency estimated from few doses,"SIK2; compound concentrations:100 nM and 1000 nM (sheet 'Lestaurtinib' of Supplementary Table 1),run:Lestaurtinib_02584_R3,Plate:MR017",53.4 nM
same,potency estimated from few doses,"SIK2; compound concentrations:100 nM and 1000 nM (sheet 'Lestaurtinib' of Supplementary Table 1),run:Lestaurtinib_02601_R2,Plate:MR018",94.3 nM
same,potency estimated from few doses,"SIK2; compound concentrations:100 nM and 1000 nM (sheet 'Lestaurtinib' of Supplementary Table 1),run:Lestaurtinib_02601_R3,Plate:MR018",40.2 nM
same,potency estimated from few doses,"SIK2; compound concentrations:100 nM and 1000 nM (sheet 'Lestaurtinib' of Supplementary Table 1),run:Lestaurtinib_02606_R1,Plate:MR019",51.2 nM
same,potency estimated from few doses,"SIK2; compound concentrations:100 nM and 1000 nM (sheet 'Lestaurtinib' of Supplementary Table 1),run:Lestaurtinib_02606_R2,Plate:MR019",45.6 nM
same,potency estimated from few doses,"SIK2; compound concentrations:100 nM and 1000 nM (sheet 'Lestaurtinib' of Supplementary Table 1),run:Lestaurtinib_02624_R1,Plate:MR020",51.5 nM
same,potency estimated from few doses,"SIK2; compound concentrations:100 nM and 1000 nM (sheet 'Lestaurtinib' of Supplementary Table 1),run:Lestaurtinib_02624_R2,Plate:MR020",49.5 nM
same,potency estimated from few doses,"SIK2; compound concentrations:100 nM and 1000 nM (sheet 'Lestaurtinib' of Supplementary Table 1),run:Lestaurtinib_02624_R3,Plate:MR020",46.5 nM
same,potency estimated from few doses,"SIK2; compound concentrations:100 nM and 1000 nM (sheet 'Lestaurtinib' of Supplementary Table 1),run:Lestaurtinib_02724_R1,Plate:MR021",73.9 nM
same,potency estimated from few doses,"SIK2; compound concentrations:100 nM and 1000 nM (sheet 'Lestaurtinib' of Supplementary Table 1),run:Lestaurtinib_02724_R2,Plate:MR021",44.8 nM
same,potency estimated from few doses,"SIK2; compound concentrations:100 nM and 1000 nM (sheet 'Lestaurtinib' of Supplementary Table 1),run:Lestaurtinib_02724_R3,Plate:MR021",50.5 nM
same,potency estimated from few doses,"SIK2; compound concentrations:100 nM and 1000 nM (sheet 'Lestaurtinib' of Supplementary Table 1),run:Lestaurtinib_02741_R1,Plate:MR023",57.2 nM
same,potency estimated from few doses,"SIK2; compound concentrations:100 nM and 1000 nM (sheet 'Lestaurtinib' of Supplementary Table 1),run:Lestaurtinib_02741_R2,Plate:MR023",71.3 nM
same,potency estimated from few doses,"SIK2; compound concentrations:100 nM and 1000 nM (sheet 'Lestaurtinib' of Supplementary Table 1),run:Lestaurtinib_02741_R3,Plate:MR023",54.5 nM
same,potency estimated from few doses,"SIK2; compound concentrations:100 nM and 1000 nM (sheet 'Lestaurtinib' of Supplementary Table 1),run:Lestaurtinib_02748_R1,Plate:MR024",48.8 nM
same,potency estimated from few doses,"SIK2; compound concentrations:100 nM and 1000 nM (sheet 'Lestaurtinib' of Supplementary Table 1),run:Lestaurtinib_02748_R2,Plate:MR024",56.4 nM
same,potency estimated from few doses,"SIK2; compound concentrations:100 nM and 1000 nM (sheet 'Lestaurtinib' of Supplementary Table 1),run:Lestaurtinib_02748_R3,Plate:MR024",51.6 nM
same,potency estimated from few doses,"SIK2; compound concentrations:100 nM and 1000 nM (sheet 'Lestaurtinib' of Supplementary Table 1),run:Lestaurtinib_02752_R2,Plate:MR025",56 nM
same,potency estimated from few doses,"SIK2; compound concentrations:100 nM and 1000 nM (sheet 'Lestaurtinib' of Supplementary Table 1),run:Lestaurtinib_02752_R3,Plate:MR025",56 nM
same,potency estimated from few doses,"SIK2; compound concentrations:100 nM and 1000 nM (sheet 'Lestaurtinib' of Supplementary Table 1),run:Lestaurtinib_02765_R1,Plate:MR026",49.7 nM
same,potency estimated from few doses,"SIK2; compound concentrations:100 nM and 1000 nM (sheet 'Lestaurtinib' of Supplementary Table 1),run:Lestaurtinib_02765_R2,Plate:MR026",91.3 nM
same,potency estimated from few doses,"SIK2; compound concentrations:100 nM and 1000 nM (sheet 'Lestaurtinib' of Supplementary Table 1),run:Lestaurtinib_02766_R1,Plate:MR027",43.3 nM
same,potency estimated from few doses,"SIK2; compound concentrations:100 nM and 1000 nM (sheet 'Lestaurtinib' of Supplementary Table 1),run:Lestaurtinib_02766_R2,Plate:MR027",26.9 nM
same,potency estimated from few doses,"SIK2; compound concentrations:100 nM and 1000 nM (sheet 'Lestaurtinib' of Supplementary Table 1),run:Lestaurtinib_02768_R2,Plate:MR028",45.1 nM
same,potency estimated from few doses,"SIK2; compound concentrations:100 nM and 1000 nM (sheet 'Lestaurtinib' of Supplementary Table 1),run:Lestaurtinib_02768_R3,Plate:MR028",47.4 nM
same,potency estimated from few doses,"SIK2; compound concentrations:100 nM and 1000 nM (sheet 'Lestaurtinib' of Supplementary Table 1),run:Lestaurtinib_02795_R1,Plate:MR022",59.7 nM
same,potency estimated from few doses,"SIK2; compound concentrations:100 nM and 1000 nM (sheet 'Lestaurtinib' of Supplementary Table 1),run:Lestaurtinib_02795_R2,Plate:MR022",62.3 nM
same,potency estimated from few doses,"SIK2; compound concentrations:100 nM and 1000 nM (sheet 'Lestaurtinib' of Supplementary Table 1),run:Lestaurtinib_02795_R3,Plate:MR022",165 nM
same,potency estimated from few doses,"SIK2; compound concentrations:100 nM and 1000 nM (sheet 'Lestaurtinib' of Supplementary Table 1),run:Lestaurtinib_02802_R1,Plate:MR029",49.8 nM
same,potency estimated from few doses,"SIK2; compound concentrations:100 nM and 1000 nM (sheet 'Lestaurtinib' of Supplementary Table 1),run:Lestaurtinib_02802_R2,Plate:MR029",52.5 nM
same,potency estimated from few doses,"SIK2; compound concentrations:100 nM and 1000 nM (sheet 'Lestaurtinib' of Supplementary Table 1),run:Lestaurtinib_02802_R3,Plate:MR029",25.3 nM
same,potency estimated from few doses,"SIK2; compound concentrations:100 nM and 1000 nM (sheet 'Lestaurtinib' of Supplementary Table 1),run:Lestaurtinib_02896_R2,Plate:MR030",44.8 nM
same,potency estimated from few doses,"SIK2; compound concentrations:100 nM and 1000 nM (sheet 'Lestaurtinib' of Supplementary Table 1),run:Lestaurtinib_03172_R1,Plate:MR031",46.2 nM
same,potency estimated from few doses,"SIK2; compound concentrations:100 nM and 1000 nM (sheet 'Lestaurtinib' of Supplementary Table 1),run:Lestaurtinib_03172_R2,Plate:MR031",51.4 nM
same,potency estimated from few doses,"SIK2; compound concentrations:100 nM and 1000 nM (sheet 'Lestaurtinib' of Supplementary Table 1),run:Lestaurtinib_03172_R3,Plate:MR031",49.5 nM
same,potency estimated from few doses,"SIK2; compound concentrations:100 nM and 1000 nM (sheet 'Lestaurtinib' of Supplementary Table 1),run:Lestaurtinib_03252_R2,Plate:MR032",34.3 nM
same,potency estimated from few doses,"SIK2; compound concentrations:100 nM and 1000 nM (sheet 'Lestaurtinib' of Supplementary Table 1),run:Lestaurtinib_03260_R1,Plate:MR033",77.2 nM
same,potency estimated from few doses,"SIK2; compound concentrations:100 nM and 1000 nM (sheet 'Lestaurtinib' of Supplementary Table 1),run:Lestaurtinib_03260_R3,Plate:MR033",54.9 nM
same,potency estimated from few doses,"STK3; compound concentrations:100 nM and 1000 nM (sheet 'Lestaurtinib' of Supplementary Table 1),run:Lestaurtinib_02339_R1,Plate:MR001",36.6 nM
same,potency estimated from few doses,"STK3; compound concentrations:100 nM and 1000 nM (sheet 'Lestaurtinib' of Supplementary Table 1),run:Lestaurtinib_02339_R2,Plate:MR001",36.6 nM
same,potency estimated from few doses,"STK3; compound concentrations:100 nM and 1000 nM (sheet 'Lestaurtinib' of Supplementary Table 1),run:Lestaurtinib_02364_R1,Plate:MR002",36.5 nM
same,potency estimated from few doses,"STK3; compound concentrations:100 nM and 1000 nM (sheet 'Lestaurtinib' of Supplementary Table 1),run:Lestaurtinib_02364_R3,Plate:MR002",51.5 nM
